Measurements from PubChem BioAssay (NCATS).
Several values for one entry are separate records, joined by “and”; a condition that tells them apart may be missing. Equal entries are not always repeated. Records with an inconclusive call do not appear. Activity calls are given as the source filed them. Unless noted, calls follow the shape of the full dose curve.

How the values were obtained:
[1] = qHTS profiling of the MIPE4 collection as inhibitors of Plasmodium falciparum (3D7) proliferation (AID 743344; call rule not given here;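 also: scaled between DMSO vehicle wells and 0.29 µM artemisinin as full inhibition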); settings: P. falciparum 3D7 in erythrocytes, SYBR Green DNA fluorescence, 72 h; at 28.5 µM unless noted
How it was run: (§1)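 Erythrocytes infected with P. falciparum (0.3% parasitemia, 2.5% hematocrit) incubated with compounds 72 h at 37 C, 5% CO2. Lysis with saponin/Triton buffer containing SYBR Green I, overnight at room temperature in the dark; DNA fluorescence (485/535 nm) normalised to 0.29 uM artemisinin and DMSO.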

[2] = qHTS profiling of the MIPE4 collection as inhibitors of Plasmodium falciparum (DD2) proliferation (AID 743345; call rule not given here); settings: P. falciparum Dd2 in erythrocytes, SYBR Green DNA, 72 h; at 28.5 µM unless noted
How it was run: as §1

[3] = qHTS profiling of the MIPE4 collection as inhibitors of Plasmodium falciparum (DD2) proliferation (Rep 2) (AID 743346; call rule not given here); settings: P. falciparum Dd2 in erythrocytes, SYBR Green DNA, 72 h; at 28.5 µM unless noted
How it was run: as §1

[4] = qHTS profiling of the MIPE4 collection as inhibitors of Plasmodium falciparum (HB3) proliferation (AID 743347; call rule not given here;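 also: plate controls were DMSO vehicle wells for no effect and artemisinin wells for full effect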); settings: P. falciparum HB3 in erythrocytes, SYBR Green DNA, 72 h; at 28.5 µM unless noted
How it was run: as §1

[5] = qHTS for Inhibitors of the Functional Ribonucleoprotein Complex (vRNP) of Lassa (LASV) Arenavirus: LASV Primary Screen - GLuc reporter signal (AID 1347082; calls by dose curve; tested in HEK293 reporter line; also: % is scaled to controls: 0 for no effect and ±100 for the full control effect; nearly all actives have a fitted effect of over 60% in size)
[6] = qHTS for Inhibitors of the Functional Ribonucleoprotein Complex (vRNP) of Lassa (LASV) Arenavirus: Viability assay - alamar blue signal for LASV Primary Screen (AID 1347083; calls by dose curve; tested in HEK293 reporter line; also: nearly all actives have a fitted effect of over 80% in size; also: potency is read from the fitted curve at half-maximal effect)
[7] = qHTS for Inhibitors of the Functional Ribonucleoprotein Complex (vRNP) of Lymphocytic Choriomeningitis Arenaviruses (LCMV): Viability assay - alamar blue signal for LCMV Primary Screen (AID 1347085; calls by dose curve; tested in HEK293 reporter line; also: nearly all actives have a fitted effect of over 80% in size; also: potency is read from the fitted curve at half-maximal effect)
[8] = molecular target: Nucleoprotein (Lymphocytic choriomeningitis virus (strain Armstrong)) (UniProt P09992); experiment: qHTS for Inhibitors of the Functional Ribonucleoprotein Complex (vRNP) of Lymphocytic Choriomeningitis Arenaviruses (LCMV): LCMV Primary Screen - GLuc reporter signal (AID 1347086); also: nearly all actives have a fitted effect of over 70% in size; also: potency is read from the fitted curve at half-maximal effect; as to activity change, negative = inhibition: % is scaled to controls: 0 for no effect and ±100 for the full control effect
CRL-7250 = normal cell line; experiment: qHTS assay to identify novel small-molecules to repurpose for Merkel cell carcinoma treatment (AID 1296009; active = well fitted curve in the direction sought with a large enough effect; an effect the other way counts as inactive or inconclusive; also: nearly all actives have a fitted effect of over 60% in size); settings: MCC and control cell lines, CellTiter-Glo viability, 72 h; series mostly up to 92 µM
How it was run: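 Cells exposed to NPC (8-point) and MIPE (11-point) compound dilutions for 72 hr at 37 degree celsius; viability read by CellTiter-Glo luminescence, normalized to no-cell and DMSO in-plate controls.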

[9] = molecular target: Bile acid receptor (Homo sapiens) (UniProt Q96RI1); experiment: qHTS assay for small molecule agonists of farnesoid X receptor signaling (AID 588527); settings: HEK293T FXR-UAS-bla, beta-lactamase ratio, 16 h; activation: stronger effect = higher value;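 also: 0% = vehicle basal and 100% = reference agonist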
How it was run: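 Quantitative HTS used FXR-UAS-bla HEK293T cells with 16 h compound incubation at 37 C. EC50 values came from concentration-response curves normalized to chenodeoxycholic acid.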

[10] = molecular target: Peroxisome proliferator-activated receptor delta (Homo sapiens) (UniProt Q03181); experiment: qHTS assay for small molecule agonists of peroxisome proliferator-activated receptor delta signaling (AID 588534);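 also: 0% = DMSO basal wells and 100% = positive control agonist at 10 µM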
How it was run: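 Cell-based beta-lactamase reporter assay run in agonist mode: cells seeded and incubated 5 hrs at 37 C, compounds added and incubated 18 hrs at 37 C. CCF4 dye fluorescence read after 2 hrs at RT; EC50 and efficacy from Hill fits.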

[11] = Cytotoxicity counterscreen for inhibitors of SARS-CoV-2 cell entry (AID 1645845); also: nearly all actives have a fitted effect of over 50% in size
How it was run: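 Expi293F/hACE2 cells seeded overnight; cpd pin-transferred in DMSO, 1 h preincubation, + media, 48 h 37 C 5% CO2; ATPLite 1step luminescence; normalized to cells and no cells.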

[12] = Primary qHTS to identify inhibitors of SARS-CoV-2 cell entry (AID 1645846); settings: activity change, negative = inhibition: at 57.1 µM (top of the series) unless noted; also: nearly all actives have a fitted effect of over 45% in size; also: potency is read from the fitted curve at half-maximal effect
How it was run: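 Data are normalized to wells receiving SARS-CoV-2-S pseudoparticles and those given bald particles. Entry signal was luciferase luminescence in stable hACE2 Expi293F cells, 48 hr post-infection, after 1 hr compound pretreatment.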

[13] = molecular target: Nuclear receptor subfamily 1 group I member 3 (Homo sapiens) (UniProt Q14994); experiment: Primary qHTS for antagonist of constitutive androstane receptor (CAR) against the NCATS DSHEA and TCM libraries (AID 1794836; active = well fitted curve in the direction sought with a large enough effect; an effect the other way counts as inactive or inconclusive)
How it was run: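 HepG2 cells stably carrying hCAR and a CYP2B6 luciferase reporter (2,500 cells/well) attached for 5 h, then received compounds with 48 uM CITCO for 24 h at 37C. ONE-Glo luminescence read antagonism; CellTiter-Fluor (405/540 nm) gave viability.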

[14] = Confirmatory qHTS for activators (rescue) of SARS-CoV-2 Cytopathic Effect (CPE) (AID 1508606); also: potency is read from the fitted curve at half-maximal effect; nearly all actives have a fitted effect of over 70% in size
[15] = Primary qHTS for Huh7 cytotoxicity: counterscreen for inhibitors of MERS-S pseudotyped particle cell entry (AID 1479147); settings: outcome: dose series up to 57.1 µM unless noted
[16] = Primary qHTS for inhibitors of MERS-S pseudo-typed particle cell entry (AID 1479149); also: nearly all actives have a fitted effect of over 60% in size
[17] = Primary qHTS for Vero E6 cytotoxicity: counterscreen for inhibitors of SARS-S pseudo-typed particle cell entry (AID 1479150); settings: outcome: dose series up to 57.1 µM unless noted; also: % is scaled to controls: 0 for no effect and ±100 for the full control effect

Nucleoprotein (Lymphocytic choriomeningitis virus (strain Armstrong)), sequence (P09992 whole entry, looked up): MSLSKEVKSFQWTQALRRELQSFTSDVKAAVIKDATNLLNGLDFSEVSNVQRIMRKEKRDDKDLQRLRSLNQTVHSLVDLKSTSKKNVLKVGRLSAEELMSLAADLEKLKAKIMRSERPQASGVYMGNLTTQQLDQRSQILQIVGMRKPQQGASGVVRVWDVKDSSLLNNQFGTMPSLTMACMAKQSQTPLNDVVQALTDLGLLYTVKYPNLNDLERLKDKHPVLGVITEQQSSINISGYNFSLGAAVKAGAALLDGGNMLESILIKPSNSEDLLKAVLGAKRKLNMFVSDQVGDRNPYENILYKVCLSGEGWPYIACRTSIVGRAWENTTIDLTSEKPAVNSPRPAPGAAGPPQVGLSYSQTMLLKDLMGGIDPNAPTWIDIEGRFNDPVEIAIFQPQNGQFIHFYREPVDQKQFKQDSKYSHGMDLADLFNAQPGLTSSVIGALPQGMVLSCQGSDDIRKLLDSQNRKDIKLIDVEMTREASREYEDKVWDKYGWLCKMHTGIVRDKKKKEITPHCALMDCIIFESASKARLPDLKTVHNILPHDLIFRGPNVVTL
Peroxisome proliferator-activated receptor delta (Homo sapiens), sequence (Q03181 whole entry, looked up): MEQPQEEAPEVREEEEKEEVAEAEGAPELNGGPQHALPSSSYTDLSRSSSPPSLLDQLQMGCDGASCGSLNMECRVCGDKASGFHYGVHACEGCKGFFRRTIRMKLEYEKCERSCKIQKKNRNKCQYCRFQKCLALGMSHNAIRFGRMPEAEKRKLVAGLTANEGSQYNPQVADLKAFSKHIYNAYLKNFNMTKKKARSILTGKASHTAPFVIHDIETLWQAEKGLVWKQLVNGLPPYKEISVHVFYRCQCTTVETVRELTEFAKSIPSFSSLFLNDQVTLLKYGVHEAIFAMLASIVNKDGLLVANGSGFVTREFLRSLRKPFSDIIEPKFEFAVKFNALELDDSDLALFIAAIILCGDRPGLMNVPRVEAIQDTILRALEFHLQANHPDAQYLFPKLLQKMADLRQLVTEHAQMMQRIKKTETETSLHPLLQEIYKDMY
Bile acid receptor (Homo sapiens), sequence (Q96RI1 whole entry, looked up): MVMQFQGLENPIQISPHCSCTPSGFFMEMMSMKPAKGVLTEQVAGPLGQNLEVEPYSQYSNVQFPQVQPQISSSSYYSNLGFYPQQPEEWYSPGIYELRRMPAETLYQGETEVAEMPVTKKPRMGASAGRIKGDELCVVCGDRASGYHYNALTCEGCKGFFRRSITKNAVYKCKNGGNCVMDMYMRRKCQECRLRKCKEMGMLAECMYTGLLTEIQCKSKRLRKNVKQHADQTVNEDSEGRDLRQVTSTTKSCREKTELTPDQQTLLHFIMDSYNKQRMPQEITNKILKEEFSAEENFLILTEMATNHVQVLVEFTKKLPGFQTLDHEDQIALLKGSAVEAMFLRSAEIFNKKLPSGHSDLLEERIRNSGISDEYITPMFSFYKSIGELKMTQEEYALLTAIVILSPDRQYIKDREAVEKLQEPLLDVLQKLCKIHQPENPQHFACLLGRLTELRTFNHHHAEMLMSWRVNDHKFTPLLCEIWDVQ
Nuclear receptor subfamily 1 group I member 3 (Homo sapiens), sequence (Q14994 whole entry, looked up): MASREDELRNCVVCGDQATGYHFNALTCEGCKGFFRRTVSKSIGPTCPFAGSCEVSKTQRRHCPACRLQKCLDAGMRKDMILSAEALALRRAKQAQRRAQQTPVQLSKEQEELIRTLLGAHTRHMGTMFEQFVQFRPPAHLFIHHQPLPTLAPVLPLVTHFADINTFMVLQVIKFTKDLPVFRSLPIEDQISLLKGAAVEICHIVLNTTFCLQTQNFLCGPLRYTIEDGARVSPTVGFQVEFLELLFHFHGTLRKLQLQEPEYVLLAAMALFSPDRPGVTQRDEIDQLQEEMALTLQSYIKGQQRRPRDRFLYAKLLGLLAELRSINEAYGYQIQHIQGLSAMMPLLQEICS

O=C(O)C(=O)Nc1cccc(C2=NN=N[N]2)c1
97.2%: growth, % of control [4]
inactive: Potency [5] | Potency [6] | Potency [7] | Potency [8] | Potency (CRL-7250)
136%: parasite growth, % of control (lower = inhibition) [3]
99.9%: parasite growth remaining, % of DMSO control (lower = more inhibition) [2]
82.2%: parasite growth, % of DMSO control [1]

O=C(/C=C/C=C/c1ccc2c(c1)OCO2)N1CCCCC1
inactive: activation [9] 4.73% | Potency [10] | Potency [5] | Potency [6] | Potency [7] | Potency [8] | Potency [11] | Potency (CRL-7250)
-9.28%: activity change, negative = inhibition [12]

Cc1cc2nc3c(=O)[nH]c(=O)nc-3n(CC(O)C(O)C(O)CO)c2cc1C (configuration not stated)
inactive: Potency [5] | Potency [6] | Potency [11] | Potency [12] | Potency [13] | Potency (CRL-7250)

CC(=O)N1CCN(c2ccc(OCc3nn(C)c(C)c3-c3cccc4c(CCCOc5cccc6ccccc56)c(C(=O)O)n(Cc5cccnc5)c34)cc2)CC1
inactive: Potency [5] | Potency [6] | Potency [8] | Potency (CRL-7250)

CC(C)c1cnn2c(NCc3ccccc3)cc(NCCCCCCN)nc12
inactive: Potency (CRL-7250)
active: Potency [6] 1930 nM | Potency [7] 1090 nM | Potency [8] 1530 nM | Potency [14] 10000 nM | Potency [12] 22400 nM

CCC[C@@H](NC(=O)[C@@H]1[C@H]2CCC[C@@H]2CN1C(=O)[C@@H](NC(=O)[C@@H](NC(=O)c1cnccn1)C1CCCCC1)C(C)(C)C)C(=O)C(=O)NC1CC1
inactive: Potency [5] | Potency [6] | Potency [8] | Potency (CRL-7250)

CCCc1nc(C(C)(C)O)c(C(=O)O)n1Cc1ccc(-c2ccccc2-c2nn[nH]n2)cc1
-8.69% and -17.9%: activity change, negative = inhibition [12]
inactive: Potency [5] | Potency [7] | Potency [8] | outcome [15] | Potency [16] | outcome [17] | Potency [11] | Potency (CRL-7250)
